High-throughput results deposited in PubChem BioAssay by National Center for Advancing Translational Sciences (NCATS).
HT1080 IDH1KD tx = qHTS for induction of synthetic lethality in tumor cells producing 2HG: qHTS for the HT-1080-IDH1KD cell line; HT-1080 IDH1 knockdown viability, ATP luminescence, 48 h; hit rate 2% among 360,000; AID 686971, 2013; Potency, µM (titrated, usually from 46.1 µM), hits mostly cytotoxic
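Luminescent ATP read-out (CellTiter-Glo, 10 min at room temperature) after 48 h compound exposure at 37 °C gave viability of IDH1-knockdown HT-1080 cells. Activity was normalised to DMSO and cell-free wells, then fitted as concentration-response curves.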
KB-3-1 cytotox = qHTS assay for MDR1-selective chemotherapeutics: Primary screen using the parental adenocarcinoma cell KB-3-1. KB-3-1 viability, CellTiter-Glo ATP luminescence, 72 h. Potency, µM (titrated, usually from 46.1 µM), usual class: cytotoxic. hit rate 1.4% among 400,000. AID 1347075, 2019; note: nearly all actives have a fitted effect of over 60% in size
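KB-3-1 parental drug-naive adenocarcinoma cells in DMEM/10% FBS, incubated 72 h at 37 C with pin-transferred compounds across a concentration series. Viability by CellTiter-Glo luminescence; concentration-response curves fitted after normalization.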
KB-V1 cytotox = qHTS assay for MDR1-selective chemotherapeutics: Primary screen using the drug-selected MDR subline cells KB-V1; KB-V1 MDR cells viability, CellTiter-Glo, 72 h; Potency, µM (top dose mostly 46.1 µM), usual class: cytotoxic; hit rate 3.4% among 400,000; AID 1347076, 2019; note: nearly all actives have a fitted effect of over 60% in size
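Compound-treated KB-V1 multidrug-resistant cells, 72 h, 37 degrees C; viability by CellTiter-Glo. Fitted qHTS curves give the values.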
IL1B secr inh = qHTS for Inhibitors of Inflammasome Signaling: IL-1-beta AlphaLISA Primary Screen | THP-1 LPS/ATP IL-1B secretion, AlphaLISA, 16 h; active compounds read low | hit rate 4.7% among 360,000 | activity change, % at 57.5 µM; in the data active = activity change below about -50%; inconclusive = mostly about -30% to -49%
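THP-1 cells pretreated 1 hr with compounds (up to 57.5 uM final), then stimulated with LPS (250 ng/mL final) plus ATP (1.25 mM final); secreted IL-1B measured by AlphaLISA after 16 hr, decreased signal indicating inhibition.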
HT1080-NT tox = qHTS for induction of synthetic lethality in tumor cells producing 2HG: qHTS for the HT-1080-NT fibrosarcoma cell line; HT-1080-NT fibrosarcoma viability, CellTiter-Glo ATP luminescence, 48 h; Potency, µM (top dose mostly 46.1 µM), usual class: cytotoxic; hit rate 1.6% among 360,000; AID 686970, 2013;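 note: NT is the 2HG producing partner of a matched IDH1 knockdown line; nearly all actives have a fitted effect of over 55% in size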
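Viability by CellTiter-Glo luminescence after 48 h compound exposure at 37C of HT-1080-NT cells (750/well, RPMI, 5% FBS). % activity scaled between DMSO wells and medium-only wells, then curve-fitted and categorized by curve class.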
Numbers stand for hits; n = inactive; u = inconclusive; x = no result given; [ ] = dose if it differs, or a comment. Sampled rows, rich in hits. Any-hit rate of the full collection: about 8.8%. Unless noted, calls come from the whole dose curve; as a rule, active = well fitted curve in the direction sought with a large enough effect; inconclusive = small, poorly fitted or top-dose-only effect, or another doubt; inactive = no such curve, though single readings can be large; an effect the other way counts as inactive or inconclusive.

SMILES	HT1080 IDH1KD tx	KB-3-1 cytotox	KB-V1 cytotox	IL1B secr inh	HT1080-NT tox
Cn1cnnc1SCC(=O)NC1CCCC1	n	n	n	n	n
O=C(CCCc1ccccc1)Nc1nncs1	n	n	9.2µM	n	n
CC(C)(C)N1C(=O)c2ccc(C(=O)Nc3cc(C(=O)O)cc(C(=O)O)c3)cc2C1=O	n	n	n	n	n
Cc1nnsc1S(=O)c1ccc(Cl)cc1 (stereo unspecified)	n	u	n	n	n
Cc1ccc(C)c(OCCC(=O)OCC(=O)N2CCN(S(=O)(=O)c3ccc(Cl)cc3)CC2)c1	n	n	u	n	n
c1nc(NCCCN2CCOCC2)c2cc(-c3ccc4c(c3)OCO4)ccc2n1	x	n	n	x	x
CN(CCc1ccccc1)C(=O)c1ccc(NC(=O)Cc2ccc(NC(=O)C3CCCN(S(=O)(=O)c4cccc([N+](=O)[O-])c4)C3)cc2)cc1 (stereo unspecified)	n	n	n	n	n
CCN(CC)S(=O)(=O)c1cc(NC(=O)Cn2ncc(Cl)c(Cl)c2=O)ccc1C	7.3µM	u	n	-59	10µM
O=C(CSc1nnc(-c2ccccc2)n1-c1ccc(Cl)cc1)N/N=C/c1ccco1	n	n	16.4µM	n	n
COCCNC(=O)c1cc2c(=O)n3cccc(C)c3nc2n1C	n	3.3µM	5.8µM	n	n
COc1ccc(Nc2nc(N3CCCCC3)nc3ccccc23)c(OC)c1	u	u	n	-62.4	u
CC(C)(C)OC(=O)C[C@H]1C/C=C\C[C@H](CC(=O)NCCO)C(=O)N[C@@H](Cc2ccccc2)COC1=O	n	n	n	n	n
COC(=O)c1c(-c2ccc(F)cc2)noc1N	11.2µM	n	n	n	n[9.24 µM]
CCCc1nnc(NC(=O)c2nc(S(=O)(=O)Cc3cccc(C)c3)ncc2Cl)s1	u	n	n	u	u
CCOC(=O)C1CCCN(C(=O)CCCn2nnnc2CN2CCC(C)CC2)C1 (stereo unspecified)	n	n	n	n	n
CC(C)N1CCc2c(sc(NC(=O)c3ccc4ccccc4c3)c2C(N)=O)C1	u	u	u	-84	u
COCc1c(C(=O)OCC(=O)N2CCCC2=O)oc2ccccc12	n	n	u	n	n
Cc1ccc(S(=O)(=O)NCCc2cn3nc(C)c(C)nc3n2)cc1C	n	n	n	n	n
COc1cc(C2c3cc4c(cc3OC(C)(N3CCCC3)C2C)OCO4)cc(OC)c1OC (stereo unspecified)	u	1.46µM	2.59µM	n	u
CC12COC3(P(=O)(c4ccccc4)c4ccccc4)CC1CCC23CP(=O)(c1ccccc1)c1ccccc1 (stereo unspecified)	u	n	u	-52	n
CC1CCN(C(=O)CSc2nnc(-c3cc4ccccc4cc3O)n2Cc2ccco2)CC1	n	u	3.66µM	n	n
COc1ccc(OC)c2c(/C=C/c3c(C)[nH]c4ccccc34)ccnc12	x	u	20.6µM	x	x
COc1ccc(/C=N/NC(=O)c2[nH]c3ccc(Br)cc3c2-c2ccccc2)c(C(=O)O)c1OC	23µM	n	n	n	23µM
C[C@H](CO)N1C[C@H](C)[C@@H](CN(C)S(=O)(=O)c2cn(C)cn2)Oc2ccc(NC(=O)C3CCCCC3)cc2C1=O	n	n	n	n	n
Cc1ccc(C(c2nnnn2C2CCCCC2)N(C)C2CCCCC2)cc1 (stereo unspecified)	n	n	n	n	n
SMILES	HT1080 IDH1KD tx	KB-3-1 cytotox	KB-V1 cytotox	IL1B secr inh	HT1080-NT tox
CCOC(=O)c1ccc(-c2ccc(/C=C(\C#N)C(=O)NCC3CCCO3)o2)cc1 (stereo unspecified)	n	n	16µM	n	n
Cc1ccc(Cl)cc1N1CCN(CCCNc2ncnc3onc(-c4ccc(F)cc4)c23)CC1	x	n	n	x	x
CC1CCCN(C(=O)COc2ccc3c(c2)OCO3)C1 (stereo unspecified)	n	n	n	n	n
CCOC(=O)C(C(=O)OCC)C1OC(=O)c2cc3c(cc21)C(=O)OC3C(C(=O)OCC)C(=O)OCC (stereo unspecified)	u	n	n	-98	u
Cc1ccc(-c2nc(CSCC(=O)NCc3cccnc3)c(C)o2)cc1	n	u	3.7µM	n	n
CCOC(=O)c1c(C)[nH]c(C(C)=O)c1C	n	u	u	n	n
Cc1ccc(NC(=O)Cn2c(=O)c3ccccc3n3nncc23)cc1	x	n	n	x	x
CC(Nc1cc(N2CCNCC2)ccc1[N+](=O)[O-])c1ccccc1 (stereo unspecified)	n	n	n	u	n
COc1cccc(-c2nnc(Nc3nc4c(F)cccc4s3)o2)c1	6.31µM	n	n	n	7.94µM
COc1ccccc1-c1cn[nH]c1-c1ccc(OCc2ccc(F)cc2)cc1O	u	n	n	-52	u
CCOC(=O)Nc1c(C(=O)OC)[nH]c2cc(OC)ccc12	n	21µM	23µM	n	n
COCCCNC(=O)CCCN1C(=O)CCn2nc(-c3cn(C)c4ccccc34)cc21	x	n	n	x	x
C[C@H](Cc1ccc(O)c(O)c1)[C@@H](C)Cc1ccc(O)c(O)c1	x	n	n	x	x
COc1ccc(C(=O)c2cc([N+](=O)[O-])ccc2N2CCOCC2)cc1	0.15µM	1.8µM	0.52µM	n	u
Cc1ccnc(N2C(=O)CSC2c2ccc(Cl)cc2)c1 (stereo unspecified)	n	n	u	n	n
COC(=O)c1sccc1NS(=O)(=O)c1ccc(OC)cc1	u	n	18.4µM	n	u
CCOc1ccc(N2CC(C(=O)Nc3nnc(Cc4ccccc4)s3)CC2=O)cc1 (stereo unspecified)	n	n	n	n	n
CCCN(CCC)C(=O)CSc1nc2ccccc2c(=O)n1CC1COc2ccccc2O1 (stereo unspecified)	n	u	21µM	n	n
O=S(=O)(NCC(c1cccs1)N1CCc2ccccc2C1)c1ccccc1 (stereo unspecified)	n	n	n	u	n
O=C(C[N+]1(CCc2ccccc2)CCOCC1)c1cccc([N+](=O)[O-])c1	x	n	n	x	x
CCCN(CC(=O)Nc1ccccc1C)C(=O)CCCNC(=O)c1ccc(Cl)cc1	n	n	u	n	n
COc1ccc(S(=O)(=O)Nc2cc(S(=O)(=O)c3ccccc3)c(O)c(C)c2C)cc1	x	n	n	x	x
CC(=O)Nc1ccc(NC(=O)C2Cc3c(-c4cccc(F)c4)ccnc3O2)cc1 (stereo unspecified)	n	n	n	n	n
CCOc1ccc(NC(=O)CSc2nnc(-c3ccccc3Cl)n2Cc2ccco2)cc1	u	u	20.6µM	n	u
Nc1c(C(=O)NCCN2CCOCC2)c2nc3ccccc3nc2n1CCc1ccccc1	u	n	23.1µM	-58.9	u
